In article PMC3218832 one finds binding signal data, which are given here for 15 sequences.

Among the targets are RELARELA (p65 homodimer) (Homo sapiens, UniProt Q04206 1-307); p50p50 homodimer (Homo sapiens, UniProt P19838 7-356); RELB subunit;p50 subunit (Homo sapiens;Homo sapiens, UniProt Q01201;P19838 120-401;7-356).
Common to all, as to assay: protein binding microarray; high values mean tight binding
Settings in all cases: dsDNA, one strand shown

In another assay the target is T1, p52p52 homodimer (Homo sapiens, UniProt Q00653 4-332).
T1 sequence: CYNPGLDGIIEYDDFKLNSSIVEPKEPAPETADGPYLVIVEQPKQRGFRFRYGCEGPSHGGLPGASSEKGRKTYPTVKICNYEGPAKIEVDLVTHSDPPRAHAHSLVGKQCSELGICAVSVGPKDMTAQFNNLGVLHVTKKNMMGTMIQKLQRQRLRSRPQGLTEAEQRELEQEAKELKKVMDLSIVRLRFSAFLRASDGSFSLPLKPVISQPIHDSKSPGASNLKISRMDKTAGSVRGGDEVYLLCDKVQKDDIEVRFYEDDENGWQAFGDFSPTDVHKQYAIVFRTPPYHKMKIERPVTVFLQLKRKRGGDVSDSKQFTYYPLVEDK

Assay [1] addresses RELA (p65) subunit of heterodimer;p50 subunit (Homo sapiens;Homo sapiens, UniProt Q04206;P19838 1-307;7-356).
Assay [2] concerns the target RELA (p65) subunit of heterodimer;p52 subunit (Homo sapiens;Homo sapiens, UniProt Q04206;Q00653 1-307;4-332).
For another assay, the target named is T2, RELB subunit;p52 subunit (Homo sapiens;Homo sapiens, UniProt Q01201;Q00653 120-401;4-332).
T2 sequence 1: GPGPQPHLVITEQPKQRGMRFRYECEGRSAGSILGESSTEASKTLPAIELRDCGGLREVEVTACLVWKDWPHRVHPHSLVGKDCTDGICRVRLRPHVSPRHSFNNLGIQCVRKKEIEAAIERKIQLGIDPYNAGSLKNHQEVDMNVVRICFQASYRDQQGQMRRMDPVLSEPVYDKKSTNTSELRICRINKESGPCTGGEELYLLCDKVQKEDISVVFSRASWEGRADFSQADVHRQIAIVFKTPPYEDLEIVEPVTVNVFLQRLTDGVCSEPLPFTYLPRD
T2 sequence 2: T1 sequence

Assay [3] deals with C-Rel subunit;p50 subunit (Homo sapiens;Homo sapiens, UniProt Q04864;P19838 1-285;7-356).
The target in assay [4] is T3, C-Rel subunit;p52 subunit (Homo sapiens;Homo sapiens, UniProt Q04864;Q00653 1-285;4-332).
T3 sequence 1: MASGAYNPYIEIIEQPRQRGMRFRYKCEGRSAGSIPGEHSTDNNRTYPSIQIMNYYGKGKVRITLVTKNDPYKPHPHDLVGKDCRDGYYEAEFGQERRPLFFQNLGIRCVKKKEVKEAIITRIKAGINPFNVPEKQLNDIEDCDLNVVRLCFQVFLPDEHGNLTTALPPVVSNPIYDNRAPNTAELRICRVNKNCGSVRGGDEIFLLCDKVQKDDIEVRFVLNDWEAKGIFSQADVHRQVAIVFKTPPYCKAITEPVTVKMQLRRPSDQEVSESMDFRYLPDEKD
T3 sequence 2: T1 sequence

Chain of p50p50 homodimer (P19838 7-356): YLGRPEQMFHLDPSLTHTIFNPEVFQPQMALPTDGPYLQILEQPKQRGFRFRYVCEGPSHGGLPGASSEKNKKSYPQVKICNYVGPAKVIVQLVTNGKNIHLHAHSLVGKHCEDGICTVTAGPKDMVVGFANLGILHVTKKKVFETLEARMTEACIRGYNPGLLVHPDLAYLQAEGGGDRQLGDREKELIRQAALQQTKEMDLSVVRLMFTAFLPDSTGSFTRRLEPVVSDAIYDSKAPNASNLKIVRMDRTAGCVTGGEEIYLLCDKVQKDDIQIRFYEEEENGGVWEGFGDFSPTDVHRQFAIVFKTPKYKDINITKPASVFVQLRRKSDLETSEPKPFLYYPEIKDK
Chain of RELA (p65) subunit of heterodimer;p50 subunit (Q04206 1-307, chain 1 of 2): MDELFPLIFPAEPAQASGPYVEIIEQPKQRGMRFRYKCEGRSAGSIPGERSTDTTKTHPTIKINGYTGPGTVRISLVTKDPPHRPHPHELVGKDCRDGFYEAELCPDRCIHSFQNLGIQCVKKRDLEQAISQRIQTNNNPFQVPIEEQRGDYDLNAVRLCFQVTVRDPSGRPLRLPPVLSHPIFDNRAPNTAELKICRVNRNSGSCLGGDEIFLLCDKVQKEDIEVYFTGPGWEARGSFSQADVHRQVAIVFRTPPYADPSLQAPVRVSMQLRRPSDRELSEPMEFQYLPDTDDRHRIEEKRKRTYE
Chain of RELA (p65) subunit of heterodimer;p50 subunit (P19838 7-356, chain 2 of 2): as the sequence (P19838 7-356) above
Chain of RELARELA (p65 homodimer) (Q04206 1-307): as the sequence (Q04206 1-307, chain 1 of 2) above

For GAGTTAATCCC, the binding signal in the assay with RELARELA (p65 homodimer) was 0.0777 z-score; with p50p50 homodimer, -0.527 z-score; with p52p52 homodimer, -0.147 z-score; in assay [1], -0.451 z-score; in assay [2] it was -0.217 z-score; with RELB subunit;p50 subunit, -0.125 z-score. Moreover, the binding signal with RELB subunit;p52 subunit was -0.157 z-score; in [3], -0.186 z-score; in assay [4], -0.227 z-score.
In the case of GAATACATCCT, the binding signal with RELARELA (p65 homodimer) is -0.313 z-score; in the assay with p50p50 homodimer, -0.946 z-score; with p52p52 homodimer, -0.677 z-score; in [1], -0.816 z-score; in assay [2], -0.805 z-score; in the assay with RELB subunit;p50 subunit, -0.977 z-score. For the same sequence, the binding signal in the assay with RELB subunit;p52 subunit was -0.824 z-score; in assay [3], -1.36 z-score; in assay [4] it was -0.87 z-score.
Take GAAAGTGTCCT: the binding signal with RELARELA (p65 homodimer) is 0.0215 z-score; in the assay with p50p50 homodimer, -1.58 z-score; with p52p52 homodimer, -0.464 z-score; in assay [1], -0.843 z-score; in [2], -0.45 z-score; with RELB subunit;p50 subunit it was -0.858 z-score. Further, the binding signal with RELB subunit;p52 subunit was -0.525 z-score; in assay [3], -0.958 z-score; in [4] it was -0.375 z-score.
As for CGGAAGCTCCT, the binding signal is -0.12 z-score in the assay with RELARELA (p65 homodimer); -1.95 z-score with p50p50 homodimer; -0.752 z-score with p52p52 homodimer; -1.05 z-score in [1]; -1.08 z-score in assay [2]; -1.17 z-score in the assay with RELB subunit;p50 subunit. Further, the values for the binding signal (in the assay with RELB subunit;p52 subunit; in assay [3]; in [4]) were -1.2 z-score, -1.46 z-score and -0.785 z-score, respectively.
As to CGGATAATCCT, the binding signal in the assay with RELARELA (p65 homodimer) was 0.536 z-score; with p50p50 homodimer it was -1.31 z-score; in the assay with p52p52 homodimer, -0.659 z-score; in assay [1] it was -1.04 z-score; in assay [2] it was -0.831 z-score; in the assay with RELB subunit;p50 subunit, -1.02 z-score. The binding signal in the assay with RELB subunit;p52 subunit is -1.08 z-score; in assay [3], -0.945 z-score; in [4] it was -0.765 z-score.
In the case of GGAATGATCCC, the binding signal with RELARELA (p65 homodimer) is -0.0862 z-score; with p50p50 homodimer, -0.737 z-score; in the assay with p52p52 homodimer it was -0.387 z-score; in assay [1], -0.382 z-score; in assay [2] it was -0.396 z-score; with RELB subunit;p50 subunit, -0.763 z-score. The binding signal in the assay with RELB subunit;p52 subunit is -0.764 z-score; in assay [3] it was -0.432 z-score; in [4], -0.264 z-score.
As to GAAAGCTCCCC, the binding signal in the assay with RELARELA (p65 homodimer) is -0.0663 z-score; with p50p50 homodimer, 0.67 z-score; with p52p52 homodimer, 0.244 z-score; in assay [1], 0.536 z-score; in assay [2] it was 0.231 z-score; in the assay with RELB subunit;p50 subunit, 0.445 z-score. Also, the binding signal with RELB subunit;p52 subunit turned out to be 0.294 z-score; in [3], 0.317 z-score; in assay [4], 0.189 z-score.
In the case of CGGGGTTCCCC, the binding signal in the assay with RELARELA (p65 homodimer) was determined as 2.62 z-score; with p50p50 homodimer, 0.899 z-score; with p52p52 homodimer, 3.05 z-score; in [1] it was 2.3 z-score; in [2], 2.64 z-score; in the assay with RELB subunit;p50 subunit it was 1.93 z-score. Besides, the values for the binding signal (in the assay with RELB subunit;p52 subunit; in [3]; in assay [4]) were 2.28 z-score, 2.2 z-score and 3.29 z-score, respectively.
Turning to AGAAACTTCCC, the binding signal turned out to be 2.01 z-score with RELARELA (p65 homodimer); 0.652 z-score with p50p50 homodimer; 0.45 z-score with p52p52 homodimer; 0.846 z-score in [1]; 0.818 z-score in [2]; 0.409 z-score with RELB subunit;p50 subunit. In addition, the figures for the binding signal (with RELB subunit;p52 subunit; in assay [3]; in [4]) were 0.541 z-score, 0.576 z-score and 0.741 z-score, respectively.
With GGGGTGTTCCT, the binding signal with RELARELA (p65 homodimer) turned out to be 1.06 z-score; with p50p50 homodimer, 0.337 z-score; with p52p52 homodimer, 0.617 z-score; in assay [1], 0.455 z-score; in assay [2], 0.487 z-score; in the assay with RELB subunit;p50 subunit, 0.00295 z-score. For the same sequence, the binding signal with RELB subunit;p52 subunit turned out to be 0.472 z-score; in [3] it was 0.537 z-score; in assay [4], 0.791 z-score.
With GAAAAATTCCT, the binding signal is 1.78 z-score in the assay with RELARELA (p65 homodimer); -0.0646 z-score with p50p50 homodimer; -0.212 z-score in the assay with p52p52 homodimer; 0.245 z-score in assay [1]; 0.117 z-score in [2]; -0.659 z-score in the assay with RELB subunit;p50 subunit. Also, the binding signal with RELB subunit;p52 subunit was -0.236 z-score; in assay [3], 0.538 z-score; in assay [4], 0.319 z-score.
CAAGTTGTCCC: the binding signal in the assay with RELARELA (p65 homodimer) came to 0.644 z-score; in the assay with p50p50 homodimer, 0.614 z-score; with p52p52 homodimer, 0.469 z-score; in assay [1], 0.421 z-score; in [2], 0.267 z-score; with RELB subunit;p50 subunit it was 0.826 z-score. The results for the binding signal (with RELB subunit;p52 subunit; in assay [3]; in [4]) were 0.446 z-score, 0.778 z-score and 0.251 z-score, respectively.
For CAGTGGTCCCC, the binding signal was -0.00968 z-score with RELARELA (p65 homodimer); 0.538 z-score with p50p50 homodimer; 0.29 z-score in the assay with p52p52 homodimer; 0.247 z-score in assay [1]; 0.212 z-score in assay [2]; 0.612 z-score in the assay with RELB subunit;p50 subunit. Also, the binding signal in the assay with RELB subunit;p52 subunit worked out at 0.412 z-score; in assay [3], 0.329 z-score; in assay [4] it was 0.0114 z-score.
Take AAAGAATTCCC: the binding signal in the assay with RELARELA (p65 homodimer) turned out to be 2.27 z-score; with p50p50 homodimer, 1.08 z-score; with p52p52 homodimer, 1.36 z-score; in [1], 1.57 z-score; in [2], 1.25 z-score; with RELB subunit;p50 subunit it was 1.07 z-score. Besides, the binding signal in the assay with RELB subunit;p52 subunit amounted to 0.975 z-score; in assay [3], 1.54 z-score; in assay [4], 1.12 z-score.
Consider CGATGTACCCC, for which the binding signal was 0.132 z-score with RELARELA (p65 homodimer); 0 z-score in the assay with p50p50 homodimer; -0.0732 z-score with p52p52 homodimer; -0.125 z-score in [1]; 0.16 z-score in assay [2]; 0.299 z-score with RELB subunit;p50 subunit. Moreover, the binding signal was determined as 0.491 z-score in the assay with RELB subunit;p52 subunit, 0.113 z-score in [3] and 0.101 z-score in assay [4].
